PubChem BioAssay AID1347150 (National Center for Advancing Translational Sciences (NCATS), 2019)
Inconclusive results are not listed. The source made the active and inactive calls. The call rests on the fitted dose curve; in most records, active means well fitted curve in the direction sought with a large enough effect; inconclusive means small, poorly fitted or top-dose-only effect, or another doubt; inactive means no such curve, though single readings can be large or run the other way.

system: Zika virus NS2B-NS3 protease (linked); experiment: Optimization screen NINDS AMC qHTS for Zika virus inhibitors: Linked NS2B-NS3 protease assay; details: recombinant linked NS2B-NS3 protease, AMC fluorogenic substrate; series mostly up to 52.5 µM
Source text: Avindra Nath, Ph.D., National Institute of Neurological Disorders and Stroke (NINDS), Bethesda, MD
Radhakrishnan Padmanabhan, Ph.D., Georgetown University (GU), Washington D.C.
Zika Virus causes congenital defects, including microcephaly and is associated with Guillain-Barre syndrome, eningoencephalitis and myelitis in infected adult. […] Using a target-based approach, we hope to establish a screening paradigm to uncover novel, cell-active NS2B-NS3 protease (Zika Virus) specific inhibitors from NCATS' collection of small molecules using qHTS.
Four assay panel was created to identify potential Zika Virus inhibitors. Namely, (1) GU unlinked NS2B-NS3 AMC tagged protease qHTS, (2) GU unlinked NS2B-NS3 Rhodamine tagged protease qHTS, (3) NINDS linked NS2B-NS3 AMC tagged protease qHTS, (4) NINDS linked NS2B-NS3 Rhodamine tagged protease qHTS. Active compounds were re-acquired and re-screened to confirm inhibition. Inhibitors were further screened against various confirmatory and counterscreens in dose response format.
Early Translation Branch (ETB)
National Center for Advancing Translational Sciences (NCATS), Rockville, MD
National Institute of Health (NIH), Bethesda, Maryland
For the linked assay, Nath lab (NINDS) provided the purified linked NS2B-NS3 protease which is consists of hydrophilic domain of NS2B linked to the NS3 protease domain by a flexible (-GGGGSGGGG-) linker. Control compound aprotinin is obtained from Thermo Scientific (#78432; Waltham, Massachusetts). NS2B-NS3 AMC substrate (Bz-Nle-Lys-Arg-Arg-AMC; Nle-KRR-AMC) purchased from Bachem (#I-1995; Torrance, CA). Ac-VKTGKR-AMC purchased from Genscript or Bachem, Ac-FAAGKR-AMC purchased from Genscript, Ac-GLVKRR-AMC purchased from Genscript, Ac-LKKR-AMC purchased from Genscript.
NINDS AMC linked NS2B-NS3 protease qHTS protocol:
Briefly, 3 microL of Zika virus linked NS2B-NS3 protease (1 nM for linked final concentration), in assay buffer (10 mM Tris-HCl pH 8.0 with 0.01% Tween 20) was dispensed into a 1,536-well solid-bottom black plate (Greiner Bio One, Monroe, NC). Twenty-three nL of compounds (final concentration range 7.28 nM to 114 microM) or control Aprotinin (final concentration range 3.47 nM to 114 microM) were transferred via Wako Pin-tool (Wako Automation, Richmond, VA). Samples were incubated (room temperature, protected from light) for 15 minutes followed by a 1 microL AMC substrate addition of (final concentration of 10 microM; Km = 18.3 µM). Plates were then read immediately on a ViewLux High-throughput CCD imager (PerkinElmer, Waltham, MA) equipped with standard UV fluorescence optics (340(30) nm excitation, 450(20) nm emission) then incubated (room temperature, protected from light) for 15 minutes (~20% conversion). The change in fluorescence intensity over the 15-minute reaction period was normalized against no-inhibitor and no-enzyme controls and the resulting percent inhibition data were fitted to a 4-parameter Hill equation. Aprotinin was used as the intraplate control.

SMILES | outcome
C[C@@H]1[C@@H]2Cc3ccc(O)cc3[C@@]1(C)CCN2CC1CC1 | inactive
C[C@@H]1O[C@@H](O[C@H]2C[C@@H](O)[C@]3(CO)C4C(CC[C@]3(O)C2)[C@@]2(O)CC[C@H](C3=CC(=O)OC3)[C@@]2(C)C[C@H]4O)[C@H](O)[C@H](O)[C@H]1O (stereo partly specified) | inactive
C[C@@H]1O[C@@H](O[C@H]2C[C@@H](O)[C@]3(CO)[C@H]4[C@H](O)C[C@]5(C)[C@@H](C6=CC(=O)OC6)CC[C@]5(O)[C@@H]4CC[C@]3(O)C2)[C@H](O)[C@H](O)[C@H]1O | inactive
C=CCN1CC[C@]23CCCCC2[C@H]1Cc1ccc(O)cc13 (stereo partly specified) | inactive
C[C@H]1[C@H]2Cc3ccc(O)cc3[C@]1(C)CCN2CCc1ccccc1 | inactive
CC[C@H](C)[C@H]1O[C@]2(C=C[C@@H]1C)C[C@@H]1C[C@@H](C/C=C(\C)[C@@H](O[C@H]3C[C@H](OC)[C@@H](O[C@H]4C[C@H](OC)[C@@H](O)[C@H](C)O4)[C@H](C)O3)[C@@H](C)/C=C/C=C3\CO[C@@H]4[C@H](O)C(C)=C[C@@H](C(=O)O1)[C@]34O)O2 | inactive
CC1OC(O[C@H]2C[C@@H](O)[C@]3(CO)[C@H]4[C@H](O)C[C@]5(C)[C@@H](C6=CC(=O)OC6)CC[C@]5(O)[C@@H]4CC[C@]3(O)C2)C(O)C(O)C1O (stereo partly specified) | inactive
CN1CC[C@@]23CCCC[C@@H]2[C@@H]1Cc1ccc(O)cc13 | inactive
CO[C@H]1[C@@H](O)CC(OC2[C@@H](O)CC(OC3[C@@H](O)C[C@H](OC4CC[C@@]5(C)C(CCC6C5CC(O)[C@]5(C)[C@H](C7=CC(=O)OC7)CCC65O)C4)O[C@@H]3C)O[C@@H]2C)O[C@@H]1C (stereo partly specified) | inactive
Cc1ccc2c(c1)[C@]13CCCC[C@@H]1[C@H](C2)N(C)CC3 | inactive
C[C@H]1O[C@@H](O[C@H]2[C@@H](O)C[C@H](O[C@H]3[C@@H](O)C[C@H](O[C@H]4CC[C@]5(C)C6CC[C@]7(C)[C@@H](C8=CC(=O)OC8)CC[C@]7(O)C6CC[C@@H]5C4)O[C@@H]3C)O[C@@H]2C)C[C@H](O)[C@@H]1O (stereo partly specified) | inactive
C=CCN1CCC2(C)c3cc(O)ccc3CC1C2C (stereo unspecified) | inactive
C=CCN1CCC2(C)c3cc(O)ccc3C[C@H]1[C@H]2C | inactive
CC1O[C@@H](O[C@@H]2C(O)C[C@H](O[C@@H]3C(O)C[C@@H](OC4CC[C@@]5(C)C6CC[C@]7(C)C(C8=CC(=O)OC8)CC[C@@]7(O)C6CC[C@@H]5C4)OC3C)OC2C)CC(O)[C@H]1O (stereo partly specified) | inactive
C[C@H]1O[C@@H](O[C@H]2[C@@H](O)C[C@@H](O[C@H]3[C@@H](O)C[C@H](O[C@H]4CC[C@@]5(C)[C@H](CC[C@@H]6[C@@H]5CC[C@]5(C)[C@@H](C7=CC(=O)OC7)CC[C@]65O)C4)O[C@@H]3C)O[C@@H]2C)C[C@H](O)[C@@H]1O | inactive
COC1C(O)C(C)O[C@@H](OC2CC[C@@]3(C)C4CC[C@]5(C)C(C6=CC(=O)OC6)CC[C@@]5(O)C4CC[C@@H]3C2)C1O (stereo partly specified) | inactive
CC(C)=CCN1CC[C@@]2(C)c3cc(O)ccc3C[C@@H]1[C@@H]2C | inactive
C[C@@H]1[C@@H]2Cc3ccc(O)cc3[C@@]1(C)CCN2CCc1ccccc1 | inactive
CC(C)OC(=O)Nc1ccccc1 | inactive
CN1CC[C@@]23CCCCC2C1Cc1ccc(O)cc13 (stereo partly specified) | inactive
C[C@H]1O[C@@H](O[C@H]2[C@@H](O)C[C@H](O[C@H]3[C@@H](O)C[C@H](O[C@H]4CC[C@@]5(C)[C@H](CC[C@@H]6[C@@H]5CC[C@]5(C)[C@@H](C7=CC(=O)OC7)CC[C@]65O)C4)O[C@@H]3C)O[C@@H]2C)C[C@H](O)[C@@H]1O | inactive
